# Publication PMC7862700, “An all-to-all approach to the identification of sequence-specific readers for epigenetic DNA modifications on cytosine”
# How the values were obtained:
# Assay in all cases: DAPPL (digital affinity profiling via proximity ligation, sequencing); 10 mM Tris-HCl pH 7.5, 50 mM NaCl, 1 mM DTT, 4% glycerol, room temperature, 30 min; GST-TFs on glutathione beads, 16-mer random dsDNA library, 0.1% formaldehyde crosslink after washing; high values mean tight binding
# FLI1 = molecular target: T1, FLI1 (Homo sapiens, UniProt Q01543 1-452); conditions: protein: recombinant; tags: N-terminal GST; dsDNA, one strand shown
# T1 sequence: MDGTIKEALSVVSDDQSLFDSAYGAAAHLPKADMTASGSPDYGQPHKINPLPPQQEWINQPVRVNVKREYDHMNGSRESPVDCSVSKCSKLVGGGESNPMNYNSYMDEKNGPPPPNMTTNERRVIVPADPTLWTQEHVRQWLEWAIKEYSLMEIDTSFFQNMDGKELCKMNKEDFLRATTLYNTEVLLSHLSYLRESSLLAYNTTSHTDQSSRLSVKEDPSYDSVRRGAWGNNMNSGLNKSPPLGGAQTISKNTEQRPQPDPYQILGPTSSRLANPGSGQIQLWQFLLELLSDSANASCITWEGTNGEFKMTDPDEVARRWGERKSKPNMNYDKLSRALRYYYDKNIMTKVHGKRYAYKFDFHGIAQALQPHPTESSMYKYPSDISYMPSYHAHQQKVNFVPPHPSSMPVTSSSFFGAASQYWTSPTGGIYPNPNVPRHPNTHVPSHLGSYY
# In short: (§1)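 GST fusions of human transcription factors were expressed in yeast and captured with glutathione beads. Once given DNA barcodes and pooled alongside a tag-only sample, they were incubated for 30 min at room temperature with 200 nmole of a random double-stranded 16-mer DNA library in Tris/NaCl/DTT/glycerol buffer, then washed, crosslinked (0.1% formaldehyde), proximity-ligated, PCR-amplified and sequenced on an Illumina NextSeq500. The binding signal of each hexamer is its read frequency for a factor divided by its frequency for the tag-only sample.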
# ELK1 = molecular target: T2, ELK1 (Homo sapiens, UniProt P19419 1-428); conditions: protein: recombinant; tags: N-terminal GST; dsDNA, one strand shown
# T2 sequence: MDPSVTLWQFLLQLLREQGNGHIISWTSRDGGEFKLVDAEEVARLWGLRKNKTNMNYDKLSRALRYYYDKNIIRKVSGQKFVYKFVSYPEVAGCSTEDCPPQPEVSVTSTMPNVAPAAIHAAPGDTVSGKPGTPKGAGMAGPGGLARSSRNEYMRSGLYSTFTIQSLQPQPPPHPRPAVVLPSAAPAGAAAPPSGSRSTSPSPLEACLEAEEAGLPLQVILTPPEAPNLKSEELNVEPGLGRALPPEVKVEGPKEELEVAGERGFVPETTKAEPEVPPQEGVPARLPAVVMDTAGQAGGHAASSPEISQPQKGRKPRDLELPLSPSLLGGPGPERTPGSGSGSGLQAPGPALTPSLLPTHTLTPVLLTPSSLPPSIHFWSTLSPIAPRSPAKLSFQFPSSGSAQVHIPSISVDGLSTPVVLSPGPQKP
# In short: as §1
# GABPA = molecular target: T3, GABPA (Homo sapiens, UniProt Q06546 1-454); conditions: protein: recombinant; tags: N-terminal GST; dsDNA, one strand shown
# T3 sequence: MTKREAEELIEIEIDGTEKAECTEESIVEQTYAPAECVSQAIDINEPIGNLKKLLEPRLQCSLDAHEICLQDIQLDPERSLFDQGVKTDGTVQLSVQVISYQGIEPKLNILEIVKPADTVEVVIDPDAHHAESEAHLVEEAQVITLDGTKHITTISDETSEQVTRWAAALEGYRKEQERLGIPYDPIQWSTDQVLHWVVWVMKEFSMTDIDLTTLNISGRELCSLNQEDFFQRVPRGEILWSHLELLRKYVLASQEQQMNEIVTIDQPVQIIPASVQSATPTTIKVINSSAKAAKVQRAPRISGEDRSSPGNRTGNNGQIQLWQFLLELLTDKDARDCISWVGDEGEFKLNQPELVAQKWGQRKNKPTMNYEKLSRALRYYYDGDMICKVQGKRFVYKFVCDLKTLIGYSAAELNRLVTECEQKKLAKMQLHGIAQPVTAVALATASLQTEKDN
# In short: as §1
# ERG = molecular target: T4, ERG (Homo sapiens, UniProt P11308 1-479); conditions: protein: recombinant; tags: N-terminal GST; dsDNA, one strand shown
# T4 sequence: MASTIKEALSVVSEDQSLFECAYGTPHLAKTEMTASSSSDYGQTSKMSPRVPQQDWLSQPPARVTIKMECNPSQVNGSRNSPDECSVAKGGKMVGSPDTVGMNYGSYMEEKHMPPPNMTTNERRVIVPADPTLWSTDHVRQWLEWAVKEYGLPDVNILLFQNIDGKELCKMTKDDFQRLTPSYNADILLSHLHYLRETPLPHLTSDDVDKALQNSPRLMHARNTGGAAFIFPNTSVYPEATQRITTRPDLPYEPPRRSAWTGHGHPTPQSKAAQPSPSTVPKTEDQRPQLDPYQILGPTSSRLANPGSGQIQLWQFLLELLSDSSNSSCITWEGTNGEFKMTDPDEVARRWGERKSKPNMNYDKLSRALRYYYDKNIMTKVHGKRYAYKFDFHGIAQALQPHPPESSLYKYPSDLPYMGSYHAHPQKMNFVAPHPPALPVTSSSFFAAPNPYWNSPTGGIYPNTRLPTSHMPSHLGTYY
# In short: as §1
# ELF1 = ELF1 (Homo sapiens, UniProt P32519 1-619); conditions: protein: recombinant; tags: N-terminal GST; dsDNA, one strand shown
# In short: as §1
# EHF = molecular target: T5, EHF (Homo sapiens, UniProt Q9NZC4 1-300); conditions: protein: recombinant; tags: N-terminal GST; dsDNA, one strand shown
# T5 sequence: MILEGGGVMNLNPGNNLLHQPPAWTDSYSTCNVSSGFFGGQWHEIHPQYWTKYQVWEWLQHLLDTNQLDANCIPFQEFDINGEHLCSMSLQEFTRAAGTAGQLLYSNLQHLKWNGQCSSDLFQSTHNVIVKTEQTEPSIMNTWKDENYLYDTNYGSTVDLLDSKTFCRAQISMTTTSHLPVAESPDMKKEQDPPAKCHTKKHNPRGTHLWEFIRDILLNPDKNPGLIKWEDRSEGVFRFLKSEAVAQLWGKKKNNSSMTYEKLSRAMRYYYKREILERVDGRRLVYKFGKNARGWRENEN
# In short: as §1
# SPI1 = SPI1 (Homo sapiens, UniProt P17947 1-270); conditions: protein: recombinant; tags: N-terminal GST; dsDNA, one strand shown
# In short: as §1
# SPIB = SPIB (Homo sapiens, UniProt Q01892 1-262); conditions: protein: recombinant; tags: N-terminal GST; dsDNA, one strand shown
# In short: as §1
# ELK3 = molecular target: T6, ELK3 (Homo sapiens, UniProt P41970 1-407); conditions: protein: recombinant; tags: N-terminal GST; dsDNA, one strand shown
# T6 sequence: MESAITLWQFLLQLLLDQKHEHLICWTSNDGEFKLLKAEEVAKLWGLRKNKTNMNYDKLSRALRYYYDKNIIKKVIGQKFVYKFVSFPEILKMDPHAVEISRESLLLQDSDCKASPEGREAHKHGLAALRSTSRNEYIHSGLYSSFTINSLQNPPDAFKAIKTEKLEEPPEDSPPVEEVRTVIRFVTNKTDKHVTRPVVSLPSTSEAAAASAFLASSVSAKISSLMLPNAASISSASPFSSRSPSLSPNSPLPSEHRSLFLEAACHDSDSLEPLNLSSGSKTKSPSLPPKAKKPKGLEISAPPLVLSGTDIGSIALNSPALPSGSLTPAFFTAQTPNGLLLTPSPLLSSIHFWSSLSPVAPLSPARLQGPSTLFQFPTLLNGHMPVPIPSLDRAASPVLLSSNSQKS
# In short: as §1
# FEV = molecular target: T7, FEV (Homo sapiens, UniProt Q99581 1-238); conditions: protein: recombinant; tags: N-terminal GST; dsDNA, one strand shown
# T7 sequence: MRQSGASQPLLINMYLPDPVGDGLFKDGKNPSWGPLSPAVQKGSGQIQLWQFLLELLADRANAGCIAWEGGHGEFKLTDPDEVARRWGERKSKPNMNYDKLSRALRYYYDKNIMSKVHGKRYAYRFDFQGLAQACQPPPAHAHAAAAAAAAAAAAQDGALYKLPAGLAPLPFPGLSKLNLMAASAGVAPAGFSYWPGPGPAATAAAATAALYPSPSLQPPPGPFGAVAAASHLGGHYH
# In short: as §1
# ETV5 = ETV5 (Homo sapiens, UniProt P41161 1-510); conditions: protein: recombinant; tags: N-terminal GST; dsDNA, one strand shown
# In short: as §1
# HSF1 = HSF1 (Homo sapiens, UniProt Q00613 1-529); conditions: protein: recombinant; tags: N-terminal GST; chain copies: 3; dsDNA, one strand shown
# In short: as §1
# SPIC = molecular target: T8, SPIC (Homo sapiens, UniProt Q8N5J4 1-248); conditions: protein: recombinant; tags: N-terminal GST; dsDNA, one strand shown
# T8 sequence: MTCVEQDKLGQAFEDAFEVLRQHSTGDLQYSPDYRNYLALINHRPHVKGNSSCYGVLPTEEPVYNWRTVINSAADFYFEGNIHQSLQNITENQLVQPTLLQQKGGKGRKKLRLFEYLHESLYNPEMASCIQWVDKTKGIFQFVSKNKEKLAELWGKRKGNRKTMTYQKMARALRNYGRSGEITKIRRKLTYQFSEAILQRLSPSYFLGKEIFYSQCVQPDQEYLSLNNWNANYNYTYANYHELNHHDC
# In short: as §1
# ELF4 = ELF4 (Homo sapiens, UniProt Q99607 1-663); conditions: protein: recombinant; tags: N-terminal GST; dsDNA, one strand shown
# In short: as §1
# ELK4 = molecular target: T9, ELK4 (Homo sapiens, UniProt P28324-2 1-405); conditions: protein: recombinant; tags: N-terminal GST; dsDNA, one strand shown
# T9 sequence: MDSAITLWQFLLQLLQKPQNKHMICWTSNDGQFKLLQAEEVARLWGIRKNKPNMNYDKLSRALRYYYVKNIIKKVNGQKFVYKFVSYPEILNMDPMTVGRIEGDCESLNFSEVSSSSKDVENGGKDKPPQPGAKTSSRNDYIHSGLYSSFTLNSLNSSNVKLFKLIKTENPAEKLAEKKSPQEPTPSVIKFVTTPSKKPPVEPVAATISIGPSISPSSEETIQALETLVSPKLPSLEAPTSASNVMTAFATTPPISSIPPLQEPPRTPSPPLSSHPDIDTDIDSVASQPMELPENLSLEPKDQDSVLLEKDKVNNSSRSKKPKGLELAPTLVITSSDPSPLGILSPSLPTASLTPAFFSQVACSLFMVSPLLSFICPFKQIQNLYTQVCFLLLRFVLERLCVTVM
# In short: as §1
# ETV2 = molecular target: T10, ETV2 (Homo sapiens, UniProt O00321 1-342); conditions: protein: recombinant; tags: N-terminal GST; dsDNA, one strand shown
# T10 sequence: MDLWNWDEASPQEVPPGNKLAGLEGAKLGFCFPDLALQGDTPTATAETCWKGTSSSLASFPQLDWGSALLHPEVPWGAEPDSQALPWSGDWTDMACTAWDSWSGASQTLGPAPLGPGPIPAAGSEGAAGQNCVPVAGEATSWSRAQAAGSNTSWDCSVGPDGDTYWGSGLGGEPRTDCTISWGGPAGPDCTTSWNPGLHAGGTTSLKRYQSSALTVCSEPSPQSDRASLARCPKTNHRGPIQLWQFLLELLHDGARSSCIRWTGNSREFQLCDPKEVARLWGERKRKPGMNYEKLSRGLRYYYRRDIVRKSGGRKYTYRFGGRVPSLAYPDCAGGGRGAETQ
# In short: as §1
# ELF3 = molecular target: T11, ELF3 (Homo sapiens, UniProt P78545 1-371); conditions: protein: recombinant; tags: N-terminal GST; dsDNA, one strand shown
# T11 sequence: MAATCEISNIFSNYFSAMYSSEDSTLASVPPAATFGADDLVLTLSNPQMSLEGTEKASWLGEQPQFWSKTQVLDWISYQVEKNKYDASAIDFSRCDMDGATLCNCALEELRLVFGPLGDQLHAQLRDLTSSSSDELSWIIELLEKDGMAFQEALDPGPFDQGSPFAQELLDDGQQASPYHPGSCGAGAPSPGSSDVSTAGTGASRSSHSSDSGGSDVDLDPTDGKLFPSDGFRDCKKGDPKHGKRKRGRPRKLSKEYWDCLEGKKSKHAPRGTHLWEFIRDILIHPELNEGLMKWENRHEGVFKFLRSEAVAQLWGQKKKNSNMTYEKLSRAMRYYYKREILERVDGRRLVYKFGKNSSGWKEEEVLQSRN
# In short: as §1
# CRX = CRX (Homo sapiens, UniProt O43186 1-299); conditions: protein: recombinant; tags: N-terminal GST; dsDNA, one strand shown
# In short: as §1
# ETV1 = ETV1 (Homo sapiens, UniProt P50549 1-477); conditions: protein: recombinant; tags: N-terminal GST; dsDNA, one strand shown
# In short: as §1
# Chain of SPIB (Q01892 whole entry): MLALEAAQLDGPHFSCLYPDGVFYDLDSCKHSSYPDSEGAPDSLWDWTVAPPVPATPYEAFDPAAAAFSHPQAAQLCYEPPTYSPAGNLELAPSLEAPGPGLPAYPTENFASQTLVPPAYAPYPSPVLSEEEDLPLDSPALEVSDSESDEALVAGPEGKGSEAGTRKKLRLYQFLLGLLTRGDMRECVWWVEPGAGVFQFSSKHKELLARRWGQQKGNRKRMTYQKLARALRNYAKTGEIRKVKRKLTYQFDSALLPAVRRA
# Chain of HSF1 (Q00613 whole entry): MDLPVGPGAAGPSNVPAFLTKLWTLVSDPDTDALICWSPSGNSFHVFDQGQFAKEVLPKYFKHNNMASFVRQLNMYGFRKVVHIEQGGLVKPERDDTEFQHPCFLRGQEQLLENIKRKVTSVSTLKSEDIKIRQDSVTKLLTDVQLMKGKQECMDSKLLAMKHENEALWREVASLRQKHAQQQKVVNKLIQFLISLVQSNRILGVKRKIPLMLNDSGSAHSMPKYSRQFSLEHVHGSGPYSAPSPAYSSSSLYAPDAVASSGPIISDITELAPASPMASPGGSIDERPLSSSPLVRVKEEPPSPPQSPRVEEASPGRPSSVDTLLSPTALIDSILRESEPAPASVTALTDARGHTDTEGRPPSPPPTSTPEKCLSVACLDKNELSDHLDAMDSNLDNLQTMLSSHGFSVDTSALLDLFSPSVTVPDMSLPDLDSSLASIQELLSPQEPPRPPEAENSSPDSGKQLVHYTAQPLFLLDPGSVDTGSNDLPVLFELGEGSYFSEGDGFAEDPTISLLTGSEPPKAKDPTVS
# Chain of CRX (O43186 whole entry): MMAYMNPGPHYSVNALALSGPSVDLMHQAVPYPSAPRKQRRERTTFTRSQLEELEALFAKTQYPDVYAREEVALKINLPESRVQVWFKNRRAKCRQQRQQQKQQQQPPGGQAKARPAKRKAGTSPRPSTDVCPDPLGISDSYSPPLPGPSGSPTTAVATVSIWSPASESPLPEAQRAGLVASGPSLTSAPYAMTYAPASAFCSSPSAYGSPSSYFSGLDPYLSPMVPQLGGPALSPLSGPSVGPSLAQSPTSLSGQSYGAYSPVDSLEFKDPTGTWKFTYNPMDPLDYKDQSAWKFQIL
# Chain of ELF4 (Q99607 whole entry): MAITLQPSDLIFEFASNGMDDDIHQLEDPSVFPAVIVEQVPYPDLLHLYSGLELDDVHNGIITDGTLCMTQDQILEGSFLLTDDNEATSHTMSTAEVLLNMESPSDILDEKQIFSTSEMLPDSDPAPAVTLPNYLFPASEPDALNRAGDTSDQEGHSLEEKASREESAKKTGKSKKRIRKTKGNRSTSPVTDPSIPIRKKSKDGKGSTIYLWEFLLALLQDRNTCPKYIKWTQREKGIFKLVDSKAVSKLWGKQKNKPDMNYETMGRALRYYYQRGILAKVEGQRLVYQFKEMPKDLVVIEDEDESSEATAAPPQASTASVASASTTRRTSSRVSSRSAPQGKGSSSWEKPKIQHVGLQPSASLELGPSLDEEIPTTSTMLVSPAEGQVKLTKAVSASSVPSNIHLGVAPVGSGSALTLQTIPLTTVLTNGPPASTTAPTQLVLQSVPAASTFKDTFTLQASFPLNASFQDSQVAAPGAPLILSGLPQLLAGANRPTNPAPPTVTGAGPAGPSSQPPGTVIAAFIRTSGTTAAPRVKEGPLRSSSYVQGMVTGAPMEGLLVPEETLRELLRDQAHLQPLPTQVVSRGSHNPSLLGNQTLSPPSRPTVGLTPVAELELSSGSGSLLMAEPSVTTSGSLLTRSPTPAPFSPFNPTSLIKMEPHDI
# Chain of ELF1 (P32519 whole entry): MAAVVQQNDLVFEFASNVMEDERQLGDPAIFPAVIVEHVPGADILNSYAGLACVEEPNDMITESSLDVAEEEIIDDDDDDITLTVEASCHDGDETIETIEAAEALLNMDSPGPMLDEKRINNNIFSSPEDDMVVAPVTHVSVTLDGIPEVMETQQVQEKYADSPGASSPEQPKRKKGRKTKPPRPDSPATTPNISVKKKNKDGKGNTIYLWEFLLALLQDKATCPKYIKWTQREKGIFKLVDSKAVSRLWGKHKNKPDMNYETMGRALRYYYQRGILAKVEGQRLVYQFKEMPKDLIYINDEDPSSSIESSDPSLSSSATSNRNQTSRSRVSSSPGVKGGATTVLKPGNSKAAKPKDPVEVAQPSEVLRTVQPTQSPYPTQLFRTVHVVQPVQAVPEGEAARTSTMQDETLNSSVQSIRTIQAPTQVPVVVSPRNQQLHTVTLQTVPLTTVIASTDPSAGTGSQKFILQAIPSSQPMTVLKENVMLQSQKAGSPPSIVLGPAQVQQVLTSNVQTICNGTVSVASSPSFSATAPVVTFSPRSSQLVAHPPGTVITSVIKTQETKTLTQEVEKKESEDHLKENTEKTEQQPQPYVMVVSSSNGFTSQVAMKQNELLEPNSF
# Chain of ETV1 (P50549 whole entry): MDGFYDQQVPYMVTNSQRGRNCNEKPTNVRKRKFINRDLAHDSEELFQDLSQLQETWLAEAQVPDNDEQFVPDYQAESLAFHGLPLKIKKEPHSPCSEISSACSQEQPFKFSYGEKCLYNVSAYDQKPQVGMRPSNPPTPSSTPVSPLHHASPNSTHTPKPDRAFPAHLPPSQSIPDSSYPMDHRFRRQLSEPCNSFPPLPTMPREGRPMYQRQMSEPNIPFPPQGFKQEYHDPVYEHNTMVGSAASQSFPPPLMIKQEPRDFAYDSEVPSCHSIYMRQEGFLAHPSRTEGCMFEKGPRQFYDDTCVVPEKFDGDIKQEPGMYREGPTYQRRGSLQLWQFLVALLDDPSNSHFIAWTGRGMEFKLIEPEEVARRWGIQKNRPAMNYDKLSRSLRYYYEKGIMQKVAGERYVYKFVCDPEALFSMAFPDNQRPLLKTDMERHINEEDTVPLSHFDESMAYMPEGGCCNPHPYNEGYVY
# Chain of ETV5 (P41161 whole entry): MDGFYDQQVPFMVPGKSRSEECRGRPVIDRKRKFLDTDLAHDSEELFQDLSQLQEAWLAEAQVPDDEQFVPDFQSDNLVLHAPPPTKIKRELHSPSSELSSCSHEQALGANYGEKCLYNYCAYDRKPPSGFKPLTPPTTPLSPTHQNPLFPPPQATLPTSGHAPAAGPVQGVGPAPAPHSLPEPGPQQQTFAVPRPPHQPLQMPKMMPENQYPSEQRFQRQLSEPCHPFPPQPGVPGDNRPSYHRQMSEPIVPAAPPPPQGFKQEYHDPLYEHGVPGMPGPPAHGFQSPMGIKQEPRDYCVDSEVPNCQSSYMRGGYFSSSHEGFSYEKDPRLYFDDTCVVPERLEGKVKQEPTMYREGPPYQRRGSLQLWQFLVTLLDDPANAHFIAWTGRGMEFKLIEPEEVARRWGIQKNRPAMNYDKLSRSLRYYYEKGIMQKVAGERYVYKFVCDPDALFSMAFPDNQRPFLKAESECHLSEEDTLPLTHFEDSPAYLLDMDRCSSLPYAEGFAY
sequence,measurement,setting,value
TACTTT,binding signal,FLI1,"1.32 fold enrichment (6-mer frequency, TF over GST control)"
same,binding signal,ELK1,"1.48 fold enrichment (6-mer frequency, TF over GST control)"
same,binding signal,GABPA,"1.41 fold enrichment (6-mer frequency, TF over GST control)"
same,binding signal,ERG,"1.29 fold enrichment (6-mer frequency, TF over GST control)"
same,binding signal,ELF1,"1.34 fold enrichment (6-mer frequency, TF over GST control)"
same,binding signal,EHF,"1.39 fold enrichment (6-mer frequency, TF over GST control)"
same,binding signal,SPI1,"1.25 fold enrichment (6-mer frequency, TF over GST control)"
same,binding signal,SPIB,"1.36 fold enrichment (6-mer frequency, TF over GST control)"
same,binding signal,ELK3,"1.11 fold enrichment (6-mer frequency, TF over GST control)"
same,binding signal,FEV,"1.33 fold enrichment (6-mer frequency, TF over GST control)"
same,binding signal,ETV5,"1.38 fold enrichment (6-mer frequency, TF over GST control)"
same,binding signal,HSF1,"1.44 fold enrichment (6-mer frequency, TF over GST control)"
same,binding signal,SPIC,"1.26 fold enrichment (6-mer frequency, TF over GST control)"
same,binding signal,ELF4,"1.43 fold enrichment (6-mer frequency, TF over GST control)"
same,binding signal,ELK4,"1.4 fold enrichment (6-mer frequency, TF over GST control)"
same,binding signal,ETV2,"1.33 fold enrichment (6-mer frequency, TF over GST control)"
same,binding signal,ELF3,"1.73 fold enrichment (6-mer frequency, TF over GST control)"
same,binding signal,CRX,"1.71 fold enrichment (6-mer frequency, TF over GST control)"
same,binding signal,ETV1,"1.39 fold enrichment (6-mer frequency, TF over GST control)"
